LmPK inh: LmPK (Leishmania mexicana) enzyme inhibition; Q27686; purified LmPK, Kinase-Glo ATP luminescence, 1 h; Potency, µM (titrated, usually from 57.5 µM), for inactives: top-dose activity change, negative = inhibition, usual class: inhibitors; hit rate 0.37% among 290,000; AID 1721; further: potency means the concentration at half of the fitted maximal effect; on the % scale 0 is the no-effect control and ±100 the full control effect
Target sequence (Q27686 whole entry, looked up): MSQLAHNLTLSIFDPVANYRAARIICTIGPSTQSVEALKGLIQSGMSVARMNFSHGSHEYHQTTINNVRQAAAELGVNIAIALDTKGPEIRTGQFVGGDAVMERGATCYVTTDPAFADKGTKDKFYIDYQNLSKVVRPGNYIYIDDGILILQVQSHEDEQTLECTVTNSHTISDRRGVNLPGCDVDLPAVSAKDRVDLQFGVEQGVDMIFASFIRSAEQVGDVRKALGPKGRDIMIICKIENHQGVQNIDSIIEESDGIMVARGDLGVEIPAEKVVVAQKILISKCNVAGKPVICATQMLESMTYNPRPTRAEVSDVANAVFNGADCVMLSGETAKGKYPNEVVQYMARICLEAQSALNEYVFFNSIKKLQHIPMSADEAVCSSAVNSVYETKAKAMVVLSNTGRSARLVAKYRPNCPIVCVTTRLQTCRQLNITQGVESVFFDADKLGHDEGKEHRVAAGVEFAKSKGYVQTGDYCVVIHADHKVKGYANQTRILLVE
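Pyruvate kinase activity monitored as ATP production (luciferase luminescence). Conditions: 0.1 nM enzyme, 0.5 mM PEP, 0.1 mM ADP, 1 h, RT; normalized against uninhibited and no-enzyme wells.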
FBPA Giardia inh: blocks Giardia fructose-bisphosphate aldolase activity; purified Giardia FBPA; AID 2451; hit rate 0.71% among 290,000; Potency, µM (highest dose often 59.6 µM), inactives show at the top dose activity, negative = inhibition, most hits filed as inhibitors; further: potency means the concentration at half of the fitted maximal effect; on the % scale 0 is the no-effect control and ±100 the full control effect; nearly all actives have a fitted effect of over 55% in size
Target sequence (A8B2U2 whole entry, looked up): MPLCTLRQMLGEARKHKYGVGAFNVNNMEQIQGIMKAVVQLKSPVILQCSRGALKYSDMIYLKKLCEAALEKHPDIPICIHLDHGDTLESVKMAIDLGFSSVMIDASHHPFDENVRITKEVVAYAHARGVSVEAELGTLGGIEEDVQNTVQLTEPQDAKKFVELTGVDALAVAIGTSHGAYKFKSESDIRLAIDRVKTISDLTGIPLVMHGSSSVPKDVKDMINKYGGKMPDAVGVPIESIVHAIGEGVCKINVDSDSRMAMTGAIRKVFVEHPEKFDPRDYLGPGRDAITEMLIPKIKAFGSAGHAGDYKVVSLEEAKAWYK
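Giardia FBPA (40 nM reagent) was preincubated 10 min at RT with compound (up to 57.5 uM final), then substrate plus GAPDH/TPI/NAD/arsenate coupling system with diaphorase/resazurin was added; resorufin fluorescence (525/598 nm) was read after 20 min.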
Sm TGR block: inhibitors of Schistosoma mansoni thioredoxin glutathione reductase | hit rate 3% among 360,000 | purified TGR, DTNB reduction, TNB absorbance 405 nm | Q962Y6 | Potency, µM (doses to about 114 µM), for inactives: at the highest dose activity change, negative = inhibition, most hits filed as inhibitors; further: potency means the concentration at half of the fitted maximal effect; on the % scale 0 is the no-effect control and ±100 the full control effect; nearly all actives have a fitted effect of over 60% in size
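TGR 20 nM + NADPH 100 uM (dispensed conc.), cpd preinc 15 min RT; start with NADPH (500 uM addition) then DTNB (15 mM addition). Kinetic TNB absorbance, 405 nm filter. Four-parameter Hill fit across titration.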
Cycloheximide cs: counter-screen hit for Shiga toxin inhibitors, cycloheximide; hit rate 12% among 300,000; max response, %; cell reporter, cycloheximide protein synthesis inhibition counterscreen; in the data active means max response mostly above about 13%, no sharp cut-off; inactive means mostly below about 14%; further: read at 38.3 µM for the half of the compounds with a filed dose; 0% is about no effect
Shiga inhibitor: Shiga toxin inhibition | Vero cells, Shiga toxin protein synthesis inhibition reporter | inhibition, % at 38.7 µM | hit rate 9.2% among 290,000; in the data active means inhibition mostly above about 28%, no sharp cut-off; inactive means mostly below about 43%; further: 0% is about no effect
Tb PYK inh: inhibitors of Trypanosoma brucei pyruvate kinase | TbPYK enzyme, Kinase-Glo Plus ATP luminescence, 45 min | Potency, µM (top dose mostly 76.8 µM), without a hit: at the highest dose activity, negative = inhibition, most hits filed as inhibitors | hit rate 0.12% among 410,000 | AID 624173; further: potency means the concentration at half of the fitted maximal effect; on the % scale 0 is the no-effect control and ±100 the full control effect; nearly all actives have a fitted effect of over 50% in size
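ADP (130 uM final) triggers the TbPYK reaction after compound addition; incubation is 45 min at room temperature. Kinase-Glo Plus is then added and luminescence imaged. Normalized data are fitted to concentration-effect curves.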
* hit, by the source's call; ? = inconclusive; nt = no result given; + = active, no number; [ ] = remark or other dose. The full list was thinned out, with hits kept by preference. Unless noted, the call rests on the fitted dose curve; in most records, active means well fitted curve in the direction sought with a large enough effect; inconclusive means small, poorly fitted or top-dose-only effect, or another doubt; inactive means no such curve, though single readings can be large; an effect the other way counts as inactive or inconclusive.

SMILES | LmPK inh | FBPA Giardia inh | Sm TGR block | Cycloheximide cs | Shiga inhibitor | Tb PYK inh
CCCn1c(-c2ccc[nH]c2=O)nc2cc(C)c(C)cc21 | -15.2% | -1.2% | 13.8% | 38.2* | 72.2* | -4.5%
COc1ccccc1-c1c(C)nn2c(N)c(-c3ccccc3)cnc12 | 3.4% | -0.1% | 9.5% | 38.8* | 66.8* | 5.3%
CCCN(CCC)CCCNC(=S)Nc1ccc2nc(N3CCN(C)CC3)cc(C)c2c1 | -0.4% | -9.9% | -34.4% | -3.5 | -3.1 | 0.8%
O=S(=O)(c1ccccc1)n1ccc2cccnc21 | 6.4% | -11.1% | 8.0% | -1.4 | -14.3 | -20.3%
Cc1ccc(N2CC(c3nnc(Cc4ccc(F)cc4)o3)CC2=O)cc1 (stereo not drawn) | nt | nt | -5.4% | nt | nt | 3.3%
O=C(OCc1ccc([N+](=O)[O-])cc1)C1CC(=O)N(CCc2ccccc2)C1 (stereo not drawn) | nt | nt | -6.9% | nt | nt | 1.6%
Cc1ccc(C(=O)Nc2sc3c(c2C#N)CCCCC3)cc1C | 7.8% | -14.5% | -28.8% | 23.6* | 43.1* | -2.2%
Cc1nc2c(s1)sc1ccccc12 | -10.5% | 0.1% | -1.3% | 18.9* | 86.2 | 1.8%
O=C(CSc1nnc(C2CC2)n1-c1ccccc1)N1CCNC1=O | nt | nt | ? | nt | nt | -0.5%
CC1CNC(=S)N(c2ccccc2)C1=O (stereo not drawn) | nt | nt | nt | nt | nt | -8.5%
CCN(CC(=O)NCc1cccs1)C(=O)/C=C/c1ccc(F)cc1 | nt | nt | nt | nt | nt | 0.8%
COc1ccccc1C(=O)NCCC(=O)Nc1ncccc1O | -7.3% | nt | -10.5% | 10.3 | -2.6 | 0.7%
O=S(=O)(NCc1ccc2c(c1)OCO2)c1ccc2oc3ccccc3c2c1 | nt | nt | nt | nt | nt | 5.9%
C=CCNC(=S)Nc1sc2c(c1C#N)CCCC2 | 1.0% | ? | -30.3% | 23.2* | 67.8 | -10.2%
O=c1cc(CO)oc(C(Nc2ccccn2)c2ccccc2Cl)c1O (stereo not drawn) | -0.1% | -16.2% | ? | 10.6 | -8.3 | -14.2%
O=c1cc(CO)oc(C(Nc2ccccn2)c2ccc(F)cc2)c1O (stereo not drawn) | 6.0% | ? | 2.51µM* | -1.5 | -4.7 | -5.3%
Cc1ccc(C(c2cc(Cl)c3cccnc3c2O)N2CCN(C)CC2)cc1 (stereo not drawn) | -6.0% | -4.6% | 0.708µM* | 21.2 | 37.1 | 4.1%
CCCCOC(=O)c1ccc(Nc2nc3ccc(C(=O)c4ccccc4)cc3n3cnnc23)cc1 | nt | nt | -1.9% | nt | nt | 0.3%[15.4 µM]
C/C(CC(=O)Nc1cc(C)ccn1)=N\NC(=O)C(=O)Nc1cccc(C)c1 | -3.7% | -0.6% | -1.9% | 26.4* | 32.5 | -15.1%
CCCOc1ccc(-c2nonc2NC(=O)COc2ccc(C)cc2)cc1OCCC | nt | nt | 11.2% | nt | nt | 1.3%
COC(=O)[C@]12CCCCC=C1N(Cc1ccco1)C(=O)[C@H](CC(=O)N1CCC(c3ccccc3)CC1)C2 | nt | nt | nt | nt | nt | -9.4%
CCOc1cc(/C=C/c2nc3ccccc3c(=O)[nH]2)ccc1O | 1.0% | ? | 4.3% | 44.6* | 50.4* | -3.0%
COc1cccc2sc(N3CCN(C(=O)CS(=O)(=O)c4ccc(Cl)cc4)CC3)nc12 | nt | nt | 0.2% | nt | nt | 0.0%
COC(=O)/C(=C\Nc1ccc(Cl)cc1Cl)NC(=O)c1ccc(Cl)cc1Cl | 3.9% | -1.9% | 2.4% | 19.3* | 80.2* | -1.1%
COc1ccc(-n2cnc3cc(C(=O)NC4CCCCCC4)ccc32)cc1 | nt | nt | 3.2% | nt | nt | -0.3%
SMILES | LmPK inh | FBPA Giardia inh | Sm TGR block | Cycloheximide cs | Shiga inhibitor | Tb PYK inh
O=C(CSc1ccc(-c2cccc([N+](=O)[O-])c2)nn1)NCc1ccccc1 | 10.3% | 1.8% | 5.0% | -1.6 | -5.5 | 0.6%
COc1ccc(-c2cc(=O)c3cc(O)ccc3o2)cc1 | -17.8% | 8.5% | 7.2% | 53.2* | 62.0* | -6.4%
O=C(NCC(=O)N1CCN(c2ncccn2)CC1)c1cccs1 | -1.8% | 3.4% | -3.7% | 32.9* | 46.1 | 0.7%
Cc1oncc1-c1csc(-c2ccccc2)n1 | -0.2% | 5.7% | 2.6% | 51.1* | 63.9* | -3.7%
CCC(=O)Nc1sc2c(c1C#N)CCCCC2 | 0.4% | -7.0% | 4.5% | 36.5* | 72.3* | 3.7%
Cc1ccc(NC(=O)c2sccc2C)cc1S(=O)(=O)N(C)C | 0.8% | -1.0% | -6.7% | 28.2* | 45.6 | -13.5%
N#C/C(=C\c1cn(-c2ccccc2)nc1-c1cc2ccccc2o1)c1nc2ccccc2[nH]1 | -0.5% | -9.4% | 2.7% | 46.1* | 120.6* | 5.9%
CC(C)(C)C(=O)Nc1ccc2c(c1)OCCOCCOc1cc(NC(=O)C(C)(C)C)ccc1OCCOCCO2 | -2.8% | -3.1% | nt | -7.5 | 12.8 | -5.7%
O=C(Cc1cccs1)N/N=C/C=C/c1ccco1 | 3.4% | ? | 3.98µM* | 25.9* | + | -13.3%
CC(C)NC(=O)c1csc(COCCO)n1 | nt | nt | nt | nt | nt | 1.7%
COC(=O)C(Cc1ccccc1)NC(=O)CNC(=O)c1sc2ccccc2c1Cl (stereo not drawn) | -2.1% | 4.7% | 3.5% | -2.9 | -12.4 | -1.0%
CCCC(C)NC(=O)Cc1ccccc1 (stereo not drawn) | 2.7% | 4.7% | 3.6% | -0.9 | 10.2 | -7.7%
Cc1ccc(S(=O)(=O)Nc2cc(Cl)c3oc4c(c3c2)C(=O)CC(C)(C)C4)cc1 | nt | nt | ? | nt | nt | 2.6%
CCOc1ccc(Nc2nc(N)nc(CCl)n2)cc1 | -21.2% | 0.4% | 25.1µM* | 42.8* | 59.3* | -6.6%
CCCCNS(=O)(=O)c1ccc(C)c(-c2nnc3c4ccccc4c(C)nn23)c1 | nt | nt | -3.6% | nt | nt | -2.7%
CCC(=O)N/C(N)=N/c1nc(C)c2cc(OC)ccc2n1 | -7.5% | -5.1% | -26.3% | 23.3* | 71.2* | -7.4%
O=Cc1ccc(OCc2ccc3ccccc3c2)cc1 | 0.8% | 1.9% | -0.5% | 54.1* | nt | -1.6%
CCN(Cc1ccccc1)C(=O)C1CCN(C(=O)Nc2ccccc2)CC1 | -2.5% | nt | 12.6% | -2.1 | -9.6 | -8.0%
COc1ccc(-c2cc(C(=O)c3c(N)n(C)c(=O)n(C)c3=O)c3ccccc3n2)cc1 | -11.8% | 3.6% | 8.6% | 18.3* | 3.8 | -10.1%
Cc1ccc2occ(CC(=O)N3CCN(c4cccc(Cl)c4)CC3)c2c1 | nt | nt | 0.4% | nt | nt | 1.7%
CCOC(=O)c1cnc2ccccc2c1Nc1ccc2c(c1)OCCO2 | 5.2% | -20.8% | 5.1% | 109.6* | 154.4* | -0.4%
O=C(N/N=C/C=C/c1ccco1)c1cccnc1 | 2.6% | ? | 22.4µM* | -2.9 | -7.5 | -3.4%
COc1ccc(C(NC(=O)/C=C/c2ccco2)c2ccc(OC)c(OC)c2)cc1 (stereo not drawn) | -2.5% | -0.9% | 25.1µM* | 42.2* | 84.7* | -10.6%
CC1(C)COC(c2ccccc2Cl)OC1 | nt | nt | nt | nt | nt | 5.6%

Screens (PubChem BioAssay)
